The whole screen tested about 290,000 compounds, of which about 3,000 (1%) were called active. Rule as the data show it: active = inhibition mostly above about 36% (no sharp cut-off); inactive = mostly below about 34%. The list comes from a sample in which actives are over-represented; it also holds similar structures and randomly drawn compounds.
Experiment: inhibition of NOD1-driven NF-kB reporter – cell-based, luminescence, uHTS, primary screen (AID 1578);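 also: HEK-293T reporter cells stimulated with the NOD1 agonist gamma-tri-DAP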
Settings: NOD1-driven NF-kB luciferase reporter cells, at 4 µM, stronger effect = higher value

SMILES	inhibition
Cc1ccc(S(=O)(=O)c2nc(S(=O)(=O)c3ccccc3)sc2N2CCN(CCO)CC2)cc1	18% (inactive)
CCC1=C/C(=C/c2sc3ccccc3[n+]2CC)CC(C)(C)C1	-7.6% (inactive)
COc1ccc2nccnc2c1[N+](=O)[O-]	-0.6% (inactive)
COc1ccc(CC(=O)Nc2cccnc2)cc1	-8.6% (inactive)
Oc1ccc2ccccc2c1/C=N/c1nccs1	-6% (inactive)
O=C(c1ccc(S(=O)(=O)N2CCCC2)cc1)N(Cc1ccco1)C1CCS(=O)(=O)C1 (centres undefined)	-10.9% (inactive)
CC(C)(C)c1ccc(NC(=O)N2CCN(c3ccc([N+](=O)[O-])cn3)CC2)cc1	29.4% (active)
O=S(=O)(c1ccc(S(=O)(=O)N2CCC(O)CC2)cc1)N1CCCC1	29.3% (inactive)
COC(=O)c1cccc(NC(=O)NC(=O)c2ccc(Cl)cc2)c1	11.7% (inactive)
CC(=O)c1cccc(NC(=O)C2C(c3ccccc3)C2(Cl)Cl)c1 (centres undefined)	-15.1% (inactive)
O=C(c1cc2sccc2n1Cc1ccccc1)N1CCc2ccccc21	-5.9% (inactive)
COc1ccc(C(=O)N/N=C/C(Br)=C/c2ccccc2)cc1	26.8% (inactive)
CCOc1cccc(-c2nnc3sc(-c4ccc(C)cc4)nn23)c1	-0.8% (inactive)
COC(=O)CC(NS(=O)(=O)c1cccs1)c1ccc2c(c1)OCO2 (centres undefined)	-20.9% (inactive)
COCC1CCN(Cc2cn[nH]c2-c2cc3ccccc3o2)C1 (centres undefined)	-18.7% (inactive)
CCOC(=O)Cc1csc(NC(=O)CSc2nc(-c3ccccc3)c(C#N)c(=O)[nH]2)n1	-50.8% (inactive)
COc1cc(/C=C/c2cc(C(F)(F)F)[nH]c(=O)n2)cc(OC)c1OC	86.7% (active)
CCOC(=O)N/N=C/c1cn(CCCOc2ccc(C)cc2)c2ccccc12	31.1% (inactive)
COc1ccc(OC)c(NC(=S)NC(=O)c2ccc(Br)o2)c1	-27.7% (inactive)
CCn1ncc(Br)c1C(=O)NC1CCCCCCC1	-9% (inactive)
Cn1c(-c2ccc(F)cc2)cnc1SCC(=O)N1CCCCC1	-31.8% (inactive)
Cc1cc(Nc2ccccc2)nc(NCc2ccccc2)n1	52.7% (inactive)
CCOC(=O)C1(CCc2ccccc2)CCN(Cc2ccc(C(=O)OC)cc2)CC1	13.7% (inactive)
COc1ccc(S(=O)(=O)Nc2ccccc2C(=O)N2CCCCC2)cc1C	-14.5% (inactive)
Cc1ccc(/C=C/C(=O)c2c(C)nc3ccccn23)cc1	-11.3% (inactive)

SMILES	inhibition
C=CCn1c(C)cc(C2=NNC(=NC(C)(C)C)SC2)c1C	65% (inactive)
O=C(Cc1ccc(-c2ccccc2)cc1)Nc1ccccc1	-1.9% (inactive)
COc1ccc(C2NC(=O)CCC2[N+](=O)[O-])cc1 (centres undefined)	-17.7% (inactive)
C/C(=N\N=C(/N)SC1CC(=O)N(c2ccc(Cl)cc2)C1=O)c1cccs1 (centres undefined)	-4.8% (inactive)
CCOC(=O)N1CCC(NC(=S)Nc2ccc3nc(N4CCN(CC)CC4)cc(C)c3c2)CC1	48.8% (active)
CCCCCCc1cc2cc(C(N)=O)c(=N)oc2cc1O	12.9% (inactive)
CCOc1ccc(CC2NCCc3cc(OCC)c(OCC)cc32)cc1OCC (centres undefined)	-27.9% (inactive)
COC(=O)c1nn(-c2ccc3c(c2)CCN3C(C)=O)cc1O	78.5% (active)
CCOC(=O)c1nnc2cc(-c3ccccc3)nn2c1C	-32.6% (inactive)
COc1cccc(NC(=O)Cc2ccc3ccccc3c2)c1	15.2% (inactive)
CSc1ccccc1C(=O)Nc1nc2ccccc2[nH]1	-46.1% (inactive)
Cc1noc(C)c1C(=O)OCC(=O)c1c[nH]c2ccccc12	-6.2% (inactive)
COc1ccc(CCC(=O)N(c2nnc(-c3cccnc3)s2)C(C)C)cc1	-14.2% (inactive)
C/C(=N\NC(=O)c1ccccn1)C12CC3CC(CC(C3)C1)C2	-2.5% (inactive)
COc1ccc(C2(C)NC(=O)N(CC3CCCCC3)C2=O)cc1 (centres undefined)	1.3% (inactive)
O=C1C2CC=CCC2C(=O)N1Cc1ccccc1Cl (centres undefined)	-2.8% (inactive)
O=C(c1ccc2c(Cl)c3c(nc2c1)CCCC3)N1CCC(N2CCCCC2)CC1	-13.1% (inactive)
Cc1cccc(C(=O)Oc2ccccc2C(=O)N2CCOCC2)c1	-8.5% (inactive)
CCOc1ccc(NC(=O)NC(C)CC)cc1 (centres undefined)	31.5% (active)
CCOC(=O)c1cnc2c(C)c(Cl)ccc2c1N1CCOCC1	14.6% (inactive)
CC(C)c1ccc(/C=N/Nc2ccc(C(=O)O)cc2)cc1	64.4% (active)
Cc1nnnn1/C(=C\c1ccccc1)C(=O)OCC(=O)NC(C)(C)C	91.3% (active)
CSCCC(NC(=O)c1cccc(C)c1)C(=O)Nc1sccc1C(N)=O (centres undefined)	68.6% (active)
CC1(C)C2CCC1(C)C(OC(=O)C[n+]1ccccc1N)C2 (centres undefined)	-14.7% (inactive)
Cc1onc(-c2ccccc2)c1C(=O)c1c[nH]c(C(=O)NCCCN2CCOCC2)c1	-7.9% (inactive)

SMILES	inhibition
COc1ccc(-c2cnnc(N/N=C/c3ccc(O)cc3)n2)cc1	-15.9% (inactive)
Cc1cc(Br)c(NC(=O)CCl)c(Br)c1	42.9% (inactive)
CCN(C(=O)COC(=O)/C=C/c1cccc(Br)c1)C1CCS(=O)(=O)C1 (centres undefined)	-18.9% (inactive)
CSCC[C@H](NC(=O)[C@H]1CC[C@H](CNC(=O)[C@@H]2CCCN2)CC1)C(=O)O	-8.2% (inactive)
CCC(=O)N1c2ccc(S(=O)(=O)N3CCN(c4ccccc4Cl)CC3)cc2CC1C (centres undefined)	8.1% (inactive)
CC1=C(C(=O)OCc2ccccc2)C(c2ccccc2Cl)NC(=O)N1CCCCCC(=O)O (centres undefined)	68.6% (active)
COc1ccc(C(=O)N(Cc2ccco2)Cc2cccs2)c(O)c1	29.1% (inactive)
CC(C)C(=O)Nc1cccc(C(=O)Nc2ccccc2C(=O)O)c1	-0.4% (inactive)
Cc1ccc2c(c1)[nH]c1c(N3CCN(Cc4ccc5c(c4)OCO5)CC3)ncnc12	58.5% (inactive)
CCCC(=O)Nc1nc2nc(C)cc(=O)n2[nH]1	-2.3% (inactive)
CCOC(=O)C1=C(N)Oc2cc(O)ccc2C1c1ccc(C)cc1 (centres undefined)	-17.2% (inactive)
Cc1ccc(S(=O)(=O)NC(Cc2ccccc2)C(=O)NN)cc1 (centres undefined)	-27.9% (inactive)
Cc1cccc(C)c1NC(=O)C1C2C=CC(C2)C1C(=O)O (centres undefined)	-40.2% (inactive)
CCN(CC)c1ccc(/C=N/NC(=O)Nc2nonc2N)cc1	58.7% (active)
N#C/C(=C(/O)c1ccc(Br)s1)c1nc2ccccc2[nH]1	9.1% (inactive)
COC(=O)C(C(=O)OC)C(CC(=O)c1ccc(C)cc1)c1cc(OC)c(OC)c(OC)c1 (centres undefined)	-3.3% (inactive)
Cc1cccc(NC(=S)Nc2ccccn2)c1	-0.2% (inactive)
Cc1cc(/C=N/Nc2ccc([N+](=O)[O-])cn2)c(C)n1-c1ccccc1	-31.3% (inactive)
COC(=O)C1CC23C=CCN4CCC5(c6ccccc6NC15C2C)C43 (centres undefined)	46.8% (active)
CSc1ccc(/C=N/Nc2ccc(Cl)c(C(=O)O)c2)cc1	-22.8% (inactive)
CCC1CCC(C(=O)NC(C(=O)NCCN2CCOCC2)C(C)C)CC1 (centres undefined)	-24.4% (inactive)
COc1ccc2cc(C(N)=O)c(=Nc3ccccc3)oc2c1	34.9% (inactive)
O=c1[nH]cnc2c1sc1nc(-c3ccccc3)c3c(c12)CCCC3	34.8% (inactive)
CCCc1cc(NCCCO)n2c(nc3ccccc32)c1C#N	-0.5% (inactive)
Cc1ccc(NC(=O)CSc2nnc(C)n2CC2CCCO2)cc1 (centres undefined)	-27.7% (inactive)

SMILES	inhibition
C=CCn1cc(C(=O)OCC)c(=O)c2cc(F)c(F)cc21	2.3% (inactive)
COc1cc(/C=C2/C(=O)NN(c3ccc(F)cc3)C2=O)cc(Cl)c1O	12.2% (inactive)
CC(=O)Nc1cccc(S(=O)(=O)N2CCCCCC2)c1	-15.2% (inactive)
C/C(=N\Nc1ccc(Cl)cc1)c1ccccn1	-119% (inactive)
COc1ccc(CN2CCN(Cc3c[nH]c4ccccc34)CC2CCO)cc1C (centres undefined)	-1.8% (inactive)
Cc1ccc(N(CCC#N)C(=O)CCl)cc1C	97.7% (active)
COc1ccc(NC2CCCN(C(=O)CCCN3CCCCC3=O)C2)cc1 (centres undefined)	19.3% (inactive)
O=C(c1cccc(Oc2ccc([N+](=O)[O-])cc2Cl)c1)N1CCOCC1	-7.9% (inactive)
O=C(CS(=O)c1ccc(C(F)(F)F)cc1[N+](=O)[O-])Oc1ccc(Cl)cc1 (centres undefined)	15.4% (inactive)
O=C(CSc1nnc(-c2cccnc2)n1Cc1ccccc1)NCc1ccco1	8.8% (inactive)
COc1cc2ncnc(NCc3cc(F)ccc3F)c2cc1OC	0.3% (inactive)
Cc1nn(C(=O)c2ccco2)c(C)c1Sc1ccc([N+](=O)[O-])cc1	-7.1% (inactive)
COc1ccccc1CNC(=O)CSc1n[nH]c(N)n1	-8.6% (inactive)
C=CCOc1ccccc1CN(C(=O)CCl)c1ccc2c(c1)OCO2	64.3% (active)
N#CCCn1c(SCC(=O)NCc2ccco2)nc2ccccc21	-13.3% (inactive)
CCOc1ccc(NCCC(O)c2ccc(F)cc2)cc1 (centres undefined)	34.5% (active)
C=C1CCC[C@]2(C)C[C@H]3OC(=O)C(CN4CCCCC4CO)[C@H]3CC12 (some centres undefined)	80.3% (active)
COC1=C(OC)C(=O)C(CCCCCCCCCCO)=C(C)C1=O	87.7% (active)
NNc1nc(C(F)(F)F)nc2ccccc12	-7.9% (inactive)
CCCCc1n[nH]c2c1/C(=N/O)CC(C)(C)C2	-12.1% (inactive)
CC(=O)c1cccc(NC(=O)Cn2c(=O)oc3cc(S(=O)(=O)N4CCCC4)ccc32)c1	-4.9% (inactive)
CN(C)S(=O)(=O)c1cccc(NC(=O)c2cc3ccccc3o2)c1	-40.6% (inactive)
N[C@@H](Cc1cc(I)c(Oc2ccc(O)c(I)c2)c(I)c1)C(=O)O	14.2% (inactive)
O=c1[nH]c2ccc(NC(=S)NC3CCCCC3)cc2[nH]1	0.4% (inactive)

Reference: PubChem BioAssay AID1578 (Sanford-Burnham Center for Chemical Genomics, 2009)
